According to PubChem BioAssay (NCATS):
Results filed as inconclusive are left out. Where a call stands in place of a potency, no number is given. A number with no mark means an inactive call. Active and inactive are the calls of the source. Calls come from the whole dose curve; as a rule, active = well fitted inhibition curve with a large enough effect; inconclusive = small, poorly fitted or top-dose-only effect; inactive = flat fitted curve, though single readings scatter. Square brackets hold non-standard residues; d marks the D form. Peptide text beside a SMILES is read from it. ξ: configuration not given here. ξLac(3-iPr) = CC(C)CC(O)C(=O)O; NMeV = CN[CH](C(=O)O)C(C)C; βAla = NCCC(=O)O

Molecular target: Aldehyde dehydrogenase, mitochondrial (Homo sapiens) (UniProt P05091)
Assay: qHTS for Inhibitors of the Aldehyde Dehydrogenase Family (ALDH2) Primary screen (AID 2061308); note: nearly all actives have a fitted effect of over 55% in size
Settings: ALDH2 enzyme inhibition qHTS, 1536-well; series mostly up to 56 µM

How did the Potency turn out when `O=C(CCCN1CCN(c2ccc(F)cc2)CC1)NC1c2ccccc2CSc2ccccc21` (stereo not given) was run?
The Potency was “inactive”.

Which Potency does the source give for `Cc1nc2ccc(Oc3ccc(F)cc3)cc2c(=O)n1C[C@H]1CCCN(C(C)C)C1` here?
The Potency was “inactive”.

How did the Potency turn out when `CCCCn1c(-c2ccccc2)nc(-c2ccccc2)c1CN(Cc1ccc2c(c1)OCO2)Cc1ccc2c(c1)OCO2` was run?
The Potency was “inactive”.

How did the Potency turn out when `O=C(CC1C(=O)Nc2ccccc21)OC[C@H]1O[C@@H](OCCc2ccc(O)cc2)[C@H](O)[C@@H](O)[C@@H]1O` (stereo not given in full) was run?
Its Potency is “inactive”.

Which Potency does the source give for `CC[C@H](C)/C=C(C)/C=C/C1=CC2=CC(=O)[C@]3(C)OC(=O)[C@@H](C(C)=O)[C@@H]3C2=CO1` here?
The Potency was “inactive”.

`N#Cc1ccc(Nc2nc(-c3ccc(O)cc3O)cs2)cc1C(F)(F)F` was tested. Which Potency did it give?
Its Potency is “inactive”.

Which activity change, negative = inhibition does the source give for `CC1(C)CC[C@]2(C(=O)O[C@@H]3O[C@H](CO[C@@H]4O[C@H](CO)[C@@H](O)[C@H](O)[C@H]4O[C@@H]4O[C@H](CO)[C@H](O)[C@H](O)[C@H]4O)[C@@H](O)[C@H](O[C@@H]4O[C@H](CO)[C@@H](O)[C@H](O)[C@H]4O)[C@H]3O)CC[C@]3(C)C(=CCC4[C@@]5(C)CC[C@H](O[C@@H]6OC[C@@H](O)[C@H](O)[C@H]6O)[C@@](C)(C(=O)O)C5CC[C@]43C)[C@@H]2C1` (stereo not given in full) here?
Its activity change, negative = inhibition is 6.97% [at 11.2 µM].

How did the activity change, negative = inhibition turn out when `CC1OC(O[C@H]2[C@@H](O)C[C@@]3(C)C([C@H](O)C[C@]4(C)C3CC=C3C5CC(C)(C)CC[C@]5(C(=O)OC5OC(CO)C(O)C(O)C5OC5OCC(OC6OCC(OC7OCC(O)C(O)C7O)C(O)C6O)C(OC6OCC(O)(CO)C6O)C5O)CC[C@]34C)[C@]2(C)CO)C(O)C(O)C1O` (stereo not given in full) was run?
The activity change, negative = inhibition was -1.36% [at 11.2 µM].

With `CS(=O)(=O)N(CC(=O)NCC1CC1)c1cc(C(F)(F)F)ccc1Cl` as the molecule, how does the Potency read?
The Potency was “inactive”.

Which Potency does the source give for `O=c1c2cccnc2n(-c2cccc([N+](=O)[O-])c2)c(=O)n1Cc1ccncc1` here?
The Potency was “inactive”.

With `CC(=O)NC(C(=O)O[C@H]1CCC(C)(C)[C@@H]2CC=C3C(=O)OCC3(O)[C@@]12C)C(C)C` (stereo not given in full) as the molecule, how does the Potency read?
Its Potency is “inactive”.

How did the Potency turn out when `CC(C)c1cc2c(N3CCN(C4=NCC(C)(C)S4)CC3)ncnc2s1` was run?
The Potency was “inactive”.

For `CC(=O)OC1CC(C)(C(=O)O)CC2C3=CC(=O)C4C5(C)CCC(OC6OC(C(=O)O)C(O)C(O)C6OC6OC(C(=O)O)C(O)C(O)C6O)C(C)(C)C5CCC4(C)C3(C)CCC12C` (stereo not given), which Potency is on record?
The Potency was “inactive”.

How did the Potency turn out when `CC(C)CC1OC(=O)C2CCCN2C(=O)CCNC(=O)C(Cc2ccccc2)NC(=O)C(C(C)C)N(C)C(=O)C(C(C)C)N(C)C1=O` (stereo not given) (cyclo([ξLac(3-iPr)][NMeV][NMeV]F[βAla]P); configuration not given here) was run?
The Potency was “inactive”.

With `C[C@@H]1O[C@@H](O[C@H]2[C@H](O)[C@@H](O)[C@H](OC[C@H]3O[C@@H](OC(=O)[C@]45CCC(C)(C)C[C@H]4C4=CCC6[C@@]7(C)C[C@H](O)[C@H](O[C@@H]8O[C@H](CO)[C@@H](O)[C@H](O)[C@H]8O)[C@@](C)(C(=O)O)C7CC[C@@]6(C)[C@]4(C)CC5)[C@H](O[C@@H]4O[C@H](CO)[C@@H](O)[C@H](O)[C@H]4O)[C@@H](O)[C@@H]3O)O[C@@H]2CO)[C@H](O)[C@H](O)[C@H]1O` (stereo not given in full) as the molecule, how does the activity change, negative = inhibition read?
Its activity change, negative = inhibition is 8.16% [at 11.2 µM].

`CC1(C)CC[C@]2(C(=O)O[C@@H]3O[C@H](CO)[C@@H](O)[C@H](O)[C@H]3O)CC[C@]3(C)C(=CCC4[C@@]5(C)CC[C@H](O[C@@H]6O[C@H](C(=O)O)[C@H](O)[C@H](O)[C@H]6O)C(C)(C)C5CC[C@]43C)[C@@H]2C1` (stereo not given in full) was tested. Which Potency did it give?
Its Potency is “inactive”.

With `CC#C[C@@H](CC(=O)O)c1ccc(OCc2ccc(CN3CCC4(C=Cc5ccccc54)CC3)s2)cc1` as the molecule, how does the Potency read?
The Potency was “inactive”.

With `C[C@@H]1O[C@@H](O[C@H]2[C@H](O[C@H]3[C@H](O[C@H]4CC[C@@]5(C)C(CC[C@]6(C)C5CC=C5[C@@H]7CC(C)(C)CC[C@]7(C(=O)O[C@@H]7O[C@H](CO)[C@@H](O[C@@H]8O[C@@H](C)[C@H](O)[C@@H](O)[C@H]8O)[C@H](O)[C@H]7O)CC[C@]56C)C4(C)C)OC[C@H](O)[C@@H]3O)O[C@H](CO)[C@@H](O)[C@@H]2O)[C@H](O)[C@H](O)[C@H]1O` (stereo not given in full) as the molecule, how does the activity change, negative = inhibition read?
Its activity change, negative = inhibition is 3.25% [at 11.2 µM].

For `Cc1cc(C(N)=O)ccc1-n1c(CCC(=O)O)ccc1-c1ccc(-n2ccnc2)cc1`, which Potency is on record?
Its Potency is “inactive”.

With `CCN(Cc1cccnc1)C(=O)CN(c1ccc(OC)nc1)S(=O)(=O)c1ccccc1C` as the molecule, how does the Potency read?
Its Potency is “inactive”.

Which Potency does the source give for `Cc1onc(-c2c(F)cccc2Cl)c1C(=O)N[C@@H]1C(=O)N2[C@@H]1SC(C)(C)[C@@H]2C(=O)O` here?
Its Potency is “inactive”.

With `O=c1[nH]c([C@@H]2CCCN2)nc2c1oc1ccc(Cl)cc12` as the molecule, how does the Potency read?
Its Potency is “inactive”.

How did the Potency turn out when `CC(C)(O)C1CC(=O)C2(C)C(CCC3(C)C(c4ccoc4)OC(=O)C4OC432)C12CCC(=O)OC2` (stereo not given) was run?
Its Potency is “inactive”.

Which Potency does the source give for `C=C(CO[C@@H]1O[C@H](CO[C@@H]2OC[C@](O)(CO)[C@H]2O)[C@@H](O)[C@H](O)[C@H]1O)C1Cc2cc(C(C)=O)ccc2O1` (stereo not given in full) here?
Its Potency is “inactive”.

With `COc1cccc(OC)c1-c1ccc(C[C@H](NC(=O)c2c(Cl)cccc2Cl)C(=O)O)cc1` as the molecule, how does the Potency read?
Its Potency is “inactive”.

For `CC1=CCC2C(C)(C)CCC[C@]2(C)[C@@]12CC[C@](C)(CC(=O)O)O2` (stereo not given in full), which Potency is on record?
The Potency was “inactive”.

Which Potency does the source give for `C=CC(C)(CC/C=C(\C)C(=O)OC)OC1OC(COC(=O)CC(C)(O)CC(=O)O)C(O)C(O)C1O` (stereo not given) here?
The Potency was “inactive”.

How did the Potency turn out when `CC12CC34C=CC(=O)C(C)(CCC(=O)O)C3C(CC1C4)O2` (stereo not given) was run?
Its Potency is “inactive”.

Which Potency does the source give for `Cc1sc2c(c1C)C(c1ccc(Cl)cc1)=N[C@H](CC(=O)NCCCCNC(=O)COc1cccc3c1C(=O)N([C@H]1CCC(=O)NC1=O)C3=O)c1nnc(C)n1-2` here?
The Potency was “inactive”.

Which Potency does the source give for `CC(=O)Nc1ccn(C2COC(COC(=O)c3ccccc3)O2)c(=O)n1` (stereo not given) here?
Its Potency is “inactive”.

Which Potency does the source give for `CC1(C)C2CC[C@@]34CC(CC[C@H]3[C@]2(C)CC[C@@H]1O[C@@H]1O[C@H](CO)[C@@H](O)[C@H](O)[C@H]1O)[C@](C)(O)C4` (stereo not given in full) here?
The Potency was “inactive”.

For `O=C(NCCN1CCCC1)c1cc(-c2ccc(CN3CCOCC3)cc2)nc2ccc(F)cc12`, which Potency is on record?
Its Potency is “inactive”.

How did the Potency turn out when `CCc1nn(CCO)c(CC)c1Oc1cc(C#N)cc(C#N)c1` was run?
Its Potency is “inactive”.

How did the Potency turn out when `C[C@@H]1CC[C@H]2C(C)(C)[C@H](O)[C@H](O)C[C@]2(C)[C@@]12Cc1c(O)cc3c(c1O2)CNC3=O` was run?
The Potency was “inactive”.

For `C/C(=C/CO)CCC1C(C)CCC2C(C)(C)CCCC12C` (stereo not given), which Potency is on record?
Its Potency is “inactive”.

For `COc1c2c(c(C)c3c1C(=O)OC3)O[C@@]1(C)CC(O)C(C(C)(C)O)[C@](C)(CCC(=O)O)[C@H]1C2` (stereo not given in full), which Potency is on record?
The Potency was “inactive”.

How did the Potency turn out when `C=CC(C)(O)C1CC2C3(C)CCCC(C)(C)C3C(O)C(O)C2(C)O1` (stereo not given) was run?
Its Potency is “inactive”.

Which Potency does the source give for `CC(=O)O[C@H]1[C@H](O)C[C@@]2(C)C(CC[C@]3(C)C2CC=C2C4CC(C)(C)CC[C@]4(C(=O)O)CC[C@]23C)C1(C)C` (stereo not given in full) here?
The Potency was “inactive”.

Which Potency does the source give for `C=C1C(O)CC2C(C(=O)O)=COC(O[C@@H]3O[C@H](COC(=O)c4ccc(O)cc4)[C@@H](O)[C@H](O)[C@H]3O)C12` (stereo not given in full) here?
Its Potency is “inactive”.

Which activity change, negative = inhibition does the source give for `CC(C)C[C@H](CC(=O)NO)C(=O)N[C@H](C(=O)N[C@@H](C)C(=O)NCCN)C(C)(C)C` here?
The activity change, negative = inhibition was 1.06% [at 11.2 µM].
